The values that follow come from PubChem BioAssay (NCATS).

Assay [1] is described as follows: NFAT Signaling Pathway (AID 444).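 Further: carbachol stimulus at about its EC50 of 1 µM final; on the % scale 0 is the no-effect control and ±100 the full control effect.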 The following applies: Jurkat NFAT-bla M1, carbachol, beta-lactamase ratio, 5 h; at 17.2 µM (top of the series) unless noted. The essentials: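 Jurkat cells carrying an NFAT-driven β-lactamase reporter and co-transfected muscarinic M1 receptor were treated with compound plus carbachol (1 uM final, an EC50 level) for 5 h at 37 °C. CCF4 loading followed for 1 h at RT; 460/530 nm ratio gave %activity.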

A short description of assay [2]: Stat Signaling Pathway (AID 446).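 Further: ME-180 cervical cancer cells given 40 pM IL-6 alongside compound; SIE-controlled beta-lactamase reporter measured as 460/530 nm FRET emission ratio; on the % scale 0 is the no-effect control and ±100 the full control effect.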 The following applies: ME-180 (cervical carcinoma) SIE beta-lactamase reporter, IL-6 stimulated, 5 h; series mostly up to 17.2 µM. The essentials:
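Normalization used AC90 stimulation (300 pM IL-6) and AC90 inhibition (125 nM pan-JAK inhibitor at 40 pM IL-6). The underlying signal is SIE-driven beta-lactamase in ME-180 cells after 5 h IL-6 exposure with compound.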

In assay [3] the target is Glucocorticoid receptor (Homo sapiens) (UniProt P04150). As to the kind of experiment: GR-GFP Redistribution (AID 450;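 active means compounds whose dose series gives a full or clear partial fitted curve of increased nuclear translocation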; further: potency means the concentration at half of the fitted maximal effect). As to conditions: U2OS GR-GFP nuclear translocation, laser cytometry, 2 h.
Chain of Glucocorticoid receptor (Homo sapiens) (P04150 whole entry, looked up, the tested form may be a part): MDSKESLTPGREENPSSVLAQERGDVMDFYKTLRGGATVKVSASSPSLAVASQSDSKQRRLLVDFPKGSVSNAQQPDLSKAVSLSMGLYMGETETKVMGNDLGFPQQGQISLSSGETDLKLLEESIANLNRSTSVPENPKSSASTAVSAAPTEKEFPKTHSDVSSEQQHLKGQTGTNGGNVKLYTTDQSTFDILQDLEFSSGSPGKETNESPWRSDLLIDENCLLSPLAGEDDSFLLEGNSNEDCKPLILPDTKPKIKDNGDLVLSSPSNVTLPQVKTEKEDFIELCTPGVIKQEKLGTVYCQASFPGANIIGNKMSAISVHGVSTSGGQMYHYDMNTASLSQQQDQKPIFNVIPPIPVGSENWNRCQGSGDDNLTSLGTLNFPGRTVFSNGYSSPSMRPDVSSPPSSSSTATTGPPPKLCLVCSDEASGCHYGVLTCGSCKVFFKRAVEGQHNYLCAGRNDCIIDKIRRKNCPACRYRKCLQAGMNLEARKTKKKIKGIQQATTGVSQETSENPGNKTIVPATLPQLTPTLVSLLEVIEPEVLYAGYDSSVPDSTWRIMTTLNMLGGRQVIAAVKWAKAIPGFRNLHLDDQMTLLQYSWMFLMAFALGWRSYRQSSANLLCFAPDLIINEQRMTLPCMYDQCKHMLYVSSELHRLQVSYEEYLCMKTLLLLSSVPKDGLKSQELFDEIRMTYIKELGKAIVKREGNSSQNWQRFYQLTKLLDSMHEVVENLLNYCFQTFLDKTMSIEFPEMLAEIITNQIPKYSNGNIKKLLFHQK
In assay [4] the target is 3',5'-cyclic-AMP phosphodiesterase 4B (Homo sapiens) (UniProt Q07343). The assay is described as follows: qHTS Assay for Inhibitors of PDE-IV (AID 607; active means well fitted activation curve with a large enough effect in the main read-out, with a control signal flat, not every such curve was filed as active; further: % of control where 0% means no effect). As to conditions: HEK293 ACTOne CNG channel cells, membrane potential fluorescence; series mostly up to 22.9 µM. The essentials:
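HEK293 ACTOne cells with CNG channel (1000/well), endogenous PDE4; membrane potential dye, compounds up to 22.9 uM final. Fluorescence Ex 535/Em 590; RO 20-1724 (100 uM final) as reference.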
On the technique in general: qHTS replaces the single test concentration by a dilution series.

Assay [5] addresses Glucocorticoid receptor (Homo sapiens) (UniProt P04150). As to the kind of experiment: GR-EFC Redistribution (AID 451; calls by dose curve; further: potency means the concentration at half of the fitted maximal effect). The following applies: CHO-K1 GR-EFC translocation, beta-gal luminescence, 2 h. The essentials: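 CHO-K1 cells stably expressing nuclear-localized β-gal enzyme acceptor and GR fused C-terminally to the enzyme donor fragment; ligand-driven nuclear translocation restores β-gal by complementation. Compounds titrated up to 46 uM final, 2 h at 37 °C; luminescence read.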

For assay [6], the target named is Mitogen-activated protein kinase 10 (Mus musculus) (UniProt Q61831). As to the kind of experiment: JNK3 AlphaScreen Assay (AID 530).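 Further: kinase came from lysate of stimulated human HepG2 cells; on the % scale 0 is the no-effect control and ±100 the full control effect.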 As to conditions: JNK3 lysate, c-Jun phosphorylation; series mostly up to 57.1 µM. The essentials: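 Biotinylated GST-cJun(1-79) served as substrate for JNK3 in HepG2 lysates stimulated with IL-1beta and TNF-alpha. ATP was 10 uM final, pH 7.6. Ser73 phosphorylation was quantified by AlphaScreen (680 nm excitation).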
Background: Alpha assays give light when donor and acceptor beads are brought close together.

Assay [7] has as its target Cytochrome P450 3A4 (Homo sapiens) (UniProt P08684). The assay is described as follows: qHTS Assay for Activators of Cytochrome P450 3A4 (AID 885; active means well fitted activation curve with a large enough effect; further: nearly all actives have a fitted effect of over 65% in size). The following applies: recombinant CYP3A4, Luciferin-PPXE luminescence, 60 min; series mostly up to 57.1 µM. A digest of the protocol: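 Human CYP3A4 dealkylates Luciferin-PPXE to luciferin, which luciferase detection converts to light. Substrate was at its KM (25uM), buffer 200mM KPO4, reaction 60 min at RT.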

A number with no mark means an inactive call. Records with an inconclusive call do not appear. Calls of active or inactive are those of the source. Unless noted, the call rests on the fitted dose curve; in most records, active means well fitted curve in either direction with a large enough effect (not every such curve was filed as active); inconclusive means small, poorly fitted or top-dose-only effect, or another doubt; inactive means flat fitted curve, though single readings scatter. Where a SMILES comes first, the peptide text is derived from it.

Chain of 3',5'-cyclic-AMP phosphodiesterase 4B (Homo sapiens) (Q07343 whole entry, looked up): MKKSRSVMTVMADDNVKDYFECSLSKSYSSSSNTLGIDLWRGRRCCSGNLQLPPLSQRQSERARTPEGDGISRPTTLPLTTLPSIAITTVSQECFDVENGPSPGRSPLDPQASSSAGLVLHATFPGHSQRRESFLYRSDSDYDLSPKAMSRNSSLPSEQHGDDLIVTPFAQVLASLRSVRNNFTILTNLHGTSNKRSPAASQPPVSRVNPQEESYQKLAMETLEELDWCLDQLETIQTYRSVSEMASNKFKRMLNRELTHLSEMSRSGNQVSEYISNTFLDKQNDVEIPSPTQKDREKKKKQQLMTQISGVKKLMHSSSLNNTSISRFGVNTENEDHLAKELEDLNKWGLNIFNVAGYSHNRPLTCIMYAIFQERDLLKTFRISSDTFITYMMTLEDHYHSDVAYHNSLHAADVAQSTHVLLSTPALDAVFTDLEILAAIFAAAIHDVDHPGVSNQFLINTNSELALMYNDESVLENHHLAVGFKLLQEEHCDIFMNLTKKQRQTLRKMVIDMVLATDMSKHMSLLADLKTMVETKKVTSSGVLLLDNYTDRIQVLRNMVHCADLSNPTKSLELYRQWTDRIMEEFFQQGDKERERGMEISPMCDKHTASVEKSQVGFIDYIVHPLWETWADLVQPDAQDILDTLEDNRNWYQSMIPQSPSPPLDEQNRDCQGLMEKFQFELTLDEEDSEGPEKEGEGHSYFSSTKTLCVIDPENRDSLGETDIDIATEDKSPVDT
Chain of Cytochrome P450 3A4 (Homo sapiens) (P08684 whole entry, looked up): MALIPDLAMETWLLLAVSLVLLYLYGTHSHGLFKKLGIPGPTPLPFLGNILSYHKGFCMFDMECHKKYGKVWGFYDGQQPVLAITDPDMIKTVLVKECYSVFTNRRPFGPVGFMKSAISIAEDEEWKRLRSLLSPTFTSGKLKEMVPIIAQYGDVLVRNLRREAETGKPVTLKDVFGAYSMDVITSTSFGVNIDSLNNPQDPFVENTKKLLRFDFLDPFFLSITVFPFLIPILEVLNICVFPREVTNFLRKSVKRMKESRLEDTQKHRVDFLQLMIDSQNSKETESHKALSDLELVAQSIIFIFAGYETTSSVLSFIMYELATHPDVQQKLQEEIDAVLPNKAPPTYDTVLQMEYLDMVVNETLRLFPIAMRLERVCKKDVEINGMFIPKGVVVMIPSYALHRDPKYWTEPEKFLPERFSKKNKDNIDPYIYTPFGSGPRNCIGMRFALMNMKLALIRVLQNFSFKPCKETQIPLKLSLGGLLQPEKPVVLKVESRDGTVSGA

Turning to `OC(c1ccc(F)cc1)C(c1ccccc1)N1CCOCC1` (configuration not stated), the activity change, negative = inhibition in assay [1] was -1.44%. In addition, the result in assay [2] was inactive. Besides, the Potency in assay [3] is above 20.6 µM.

As for `C[C@@H]1O[C@@H](O[C@H]2C[C@@H](O)[C@]3(CO)[C@@H]4[C@@H](O)C[C@]5(C)[C@H](C6=CC(=O)OC6)CC[C@@]5(O)[C@H]4CC[C@@]3(O)C2)[C@H](O)[C@H](O)[C@@H]1O`, in assay [1], the activity change, negative = inhibition was -76.4% [at 38 µM] (active). In addition, in assay [4], the result was inactive.

As for `CC(C)C[C@H](NC(=O)[C@@H]1CCCN1C(=O)[C@@H](N)Cc1ccc(O)cc1)C(=O)NCC(N)=O` (H-YPLG-NH2), in assay [1], the activity change, negative = inhibition was 14.8%. Besides, in assay [2], the outcome was inactive. Also, the Potency in assay [3] was above 20.6 µM.

In the case of `COc1ccc(C2SCC(=O)Nc3c2c(=O)[nH]n3C2CCCCCC2)cc1` (configuration not stated), the activity change, negative = inhibition in assay [1] is 1.93%.

Turning to `COc1ccc(Cn2c(O)c(C=NCCN3CCOCC3)c(=O)[nH]c2=O)cc1`, in assay [1], the activity change, negative = inhibition is -3.63%. Moreover, the Potency in assay [3] is above 20.6 µM.

Regarding `CCOc1ccc(Cc2c(O)[nH]c(=O)[nH]c2=O)cc1`, the activity change, negative = inhibition in assay [1] is 3.49%. In addition, in assay [2], the molecule was classed as inactive.

For `CC(=O)[C@@H]1CC[C@@H]2[C@H]3CC[C@H]4C[C@@H](O)CC[C@]4(C)[C@@H]3C(=O)C[C@]21C`, in assay [1], the activity change, negative = inhibition is -2.4% [at 38 µM]. Besides, the molecule was called inactive in assay [2].

In the case of `O=c1[nH]c(=O)n(Cc2ccccc2)c(O)c1C=NCCN1CCNCC1`, in assay [1], the activity change, negative = inhibition was -23.3%. The outcome in assay [2] was inactive. Moreover, the Potency in assay [3] is above 20.6 µM.

On to `CC(C)(C)OC(=O)c1c(N)n(Cc2ccco2)c2nc3ccccc3nc12`, for which the activity change, negative = inhibition in assay [1] is 5.75%. The call in assay [2] was inactive. Besides, the Potency in assay [3] was above 20.6 µM.

Turning to `OC(Cc1ccccc1)(c1ccccc1)C1CN2CCC1CC2` (configuration not stated), the activity change, negative = inhibition in assay [1] is -83.4% (active). For the same molecule, the outcome in assay [2] was inactive.

Regarding `O=[N+]([O-])c1ccc(O[C@H]2O[C@@H](CO)[C@@H](O)[C@@H](O)[C@@H]2F)c([N+](=O)[O-])c1`, the activity change, negative = inhibition in assay [1] is 14.6% [at 38 µM]. For the same molecule, the outcome in assay [2] and in assay [6] was inactive. For the same molecule, the Potency in assay [3] and in assay [5] was above 46 µM in each case.

Regarding `COCCOC(=O)c1c(N)n(Cc2ccco2)c2nc3ccccc3nc12`, the activity change, negative = inhibition in assay [1] was 16.1%. Further, the outcome in assay [2] was inactive. Besides, in assay [3], the Potency was above 20.6 µM.

In the case of `Oc1cc2c(cc1O)[C@H]1c3ccccc3CN[C@@H]1CC2`, in assay [1], the activity change, negative = inhibition is -4.87% [at 38 µM]. The outcome in assay [2] and in assay [6] was inactive. Further, the Potency in assay [3] and in assay [5] was above 46 µM each time.

With `CCCCc1nc2ccccc2c(=O)n1-c1ccccc1O`, the activity change, negative = inhibition in assay [1] is -4.7%. Further, in assay [2], the outcome was inactive. For the same molecule, the Potency in assay [3] is above 20.6 µM.

On to `C=CCOC(=O)C1=C(C)OC(N)=C(C#N)C12C(=O)N(CN1CCOCC1)c1ccccc12` (configuration not stated), for which the activity change, negative = inhibition in assay [1] was -2.25%. Besides, the call in assay [2] was inactive. For the same molecule, the Potency in assay [3] was above 20.6 µM.

With `CC1CN=C(Nc2ccc(N(C)C)cc2)S1` (configuration not stated), the activity change, negative = inhibition in assay [1] was -26.5%.

With `COC(=O)C(O)(c1c[nH]c2ccccc12)C(F)(F)F` (configuration not stated), the activity change, negative = inhibition in assay [1] is -8.45%. In addition, in assay [2], the call was inactive. Further, in assay [3], the Potency was above 20.6 µM.

With `CCn1c(O)c(C(=O)CC2NCCc3ccccc32)c(=O)n(CC)c1=S` (configuration not stated), the activity change, negative = inhibition in assay [1] is 22.3%. Further, the outcome in assay [2] was inactive. For the same molecule, the Potency in assay [3] is above 20.6 µM.

As to `COCC(C)OC(=O)c1c(N)n(Cc2ccco2)c2nc3ccccc3nc12` (configuration not stated), the activity change, negative = inhibition in assay [1] was 10.7%. The result in assay [2] was inactive. Moreover, the Potency in assay [3] was above 20.6 µM.

As for `Cc1ccc(C)c(C2(O)CC(C)N(C)CC2C)c1` (configuration not stated), the activity change, negative = inhibition in assay [1] was 9.11%. Besides, the Potency in assay [3] is above 20.6 µM.

Consider `CC1CCC(C(C)C)C(OP(N)(=O)c2ccccc2)C1` (configuration not stated), for which the activity change, negative = inhibition in assay [1] is 16.1%. Also, the result in assay [2] was inactive. Moreover, the Potency in assay [3] was above 20.6 µM.

On to `CN1CCc2nc(SCC(=O)OC(C)(C)C)c(C#N)cc2C1`, for which, in assay [1], the activity change, negative = inhibition was -15.8%. In addition, the Potency in assay [3] is above 20.6 µM.

In the case of `O[C@@H]1CCCC[C@H]1N1CCC(c2ccccc2)CC1`, in assay [1], the activity change, negative = inhibition is -6.89% [at 38 µM]. The result in assay [2] and in assay [6] was inactive. The Potency in assay [3] and in assay [5] was above 46 µM each time.

For the molecule `COc1ccc(-n2c(SC)nc3ccccc3c2=O)cc1`, the activity change, negative = inhibition in assay [1] was 12.3%. Moreover, the outcome in assay [2] was inactive. The Potency in assay [3] was above 20.6 µM.

As for `Oc1ccc2c3c1O[C@@H]1[C@@H](O)CC[C@]4(O)[C@H](C2)N(CC2CCC2)CC[C@@]314`, the activity change, negative = inhibition in assay [1] is 2.45% [at 38 µM]. Further, the Potency in assay [3] and in assay [5] was above 46 µM in each case. For the same molecule, the molecule was classed as inactive in assay [4].

For `COC[C@H]1OC(=O)c2coc3c2[C@@]1(C)C1=C(C3=O)[C@H]2CCC(=O)[C@@]2(C)C[C@H]1OC(C)=O`, in assay [7], the Potency entry was “inactive”.
